Source: PubChem BioAssay
The entries come from a sample that favours hits as a whole.
DUX4 inh = blocks DUX4-driven transcriptional activation; activity change, negative = inhibition, % (no concentration beside the values); 37,000 compounds, 0.8% hits; AID 1224904; 293T-iDUX4 ZSCAN4-Gaussia luciferase reporter, 24 h; stronger effect = lower value;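 active means mean inhibition of at least 10% in the main channel, exceeding the control channel by a set limit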
A number is an active result; - = inactive; ! = not confirmed by another sample.

SMILES	DUX4 inh
COc1cccc(CN2CCCCN3[C@@H](CO)[C@@H](c4ccc(-c5ccccc5OC)cc4)[C@@H]3C2)c1	-
C[C@@H]1CN([C@@H](C)CO)C(=O)c2c(c3ccccc3n2C)-c2ccccc2CO[C@H]1CN(C)Cc1ccc(-c2ccccc2)cc1	-
C/C=C/c1cccc(-c2nc(C(=O)NC3CCC3)cc3c2[C@@H](CCO)N([S@](=O)C(C)(C)C)C3)c1	-
C[C@H](CO)N1C[C@H](C)[C@@H](CN(C)Cc2ccc(C(=O)Nc3ccccc3N)cc2)OCCCC[C@H](C)Oc2ccc(N(C)C)cc2C1=O	-
COc1ccccc1-c1ccc(C2[C@@H]3CN(Cc4nccs4)C[C@H]2N3)cc1 (stereo partly specified)	-43.0
CCC(=O)N1[C@H](CO)[C@H](c2ccccc2)C12CN(C(=O)c1ccc(F)cc1)C2	-
CN(C)CC(=O)N1[C@@H](CO)[C@H](c2ccccc2)C12CN(CC1CC1)C2	-
O=C(C[C@@H]1C[C@@H]2c3cc(NC(=O)Cc4ccncc4)ccc3O[C@@H]2[C@@H](CO)O1)NCc1cccc(F)c1	-
CO[C@@H]1CN(C)C(=O)c2cc(NC(=O)CC(F)(F)F)ccc2OC[C@@H](C)N(S(=O)(=O)c2cn(C)cn2)C[C@H]1C	-
CS(=O)(=O)Nc1ccc2c(c1)[C@H]1C[C@H](CC(=O)O)O[C@@H](CO)[C@H]1O2	-
C[C@@H]1CN([C@@H](C)CO)C(=O)c2c(c3ccccc3n2C)-c2ccccc2CO[C@@H]1CN(C)Cc1ccc(-c2ccccc2)cc1	-
C[C@@H]1CN([C@H](C)CO)C(=O)c2c(c3ccccc3n2C)-c2ccccc2CO[C@@H]1CN(C)Cc1ccncc1	-
COc1ccc2c3c([nH]c2c1)[C@@H](CO)N(C(=O)CN(C)C)CC31CCN(Cc2ccccc2)CC1	-
C(=C\c1ccc(C2[C@@H]3CN(Cc4ccccn4)C[C@H]2N3)cc1)/c1ccccc1 (stereo partly specified)	-32
COc1ccc2c3c(n(C)c2c1)[C@H](CO)N(C)CC31CN(C(=O)NC(C)C)C1	-
CC(=O)N1CC2(C1)[C@@H](c1ccc(-c3ccccc3C)cc1)[C@H](CO)N2C(C)=O	-
C[C@@H]1CN([C@@H](C)CO)C(=O)c2ccccc2-c2ccccc2CO[C@H]1CN(C)Cc1ccccc1C(F)(F)F	-
O=C1CNC[C@@H]2[C@@H](c3ccc(C#Cc4cccnc4)cc3)[C@@H](CO)N12	-19.5
O=C(C[C@H]1C[C@@H]2c3cc(NC(=O)Cc4ccncc4)ccc3O[C@@H]2[C@H](CO)O1)NCc1ccc(-c2ccccc2)cc1	-
C[C@H]1CN([C@@H](C)CO)C(=O)c2c(c3ccccc3n2C)-c2ccccc2CO[C@@H]1CN(C)C	-
N#Cc1ccc(-c2ccc(C3[C@H]4CNC[C@@H]3N4C(=O)Nc3ccc(Cl)cc3)cc2)cc1 (stereo partly specified)	-
Cc1cccc(-c2ccc(C3[C@@H]4CN(Cc5cccc(F)c5)C[C@H]3N4)cc2)c1 (stereo partly specified)	-54.7!
COCC(=O)N1CC2(C1)[C@H](c1ccccc1)[C@H](CO)N2C(=O)c1ccccc1	-
C/C=C/c1ccc([C@H]2[C@@H](CNC(=O)c3ccncc3)N(C(C)=O)[C@H]2CO)cc1	-
O=C(Cc1ccccc1)N1CC2(C1)[C@H](c1ccccc1)[C@H](CO)N2C(=O)c1cccnc1	-
SMILES	DUX4 inh
C[C@H](CO)N1C[C@H](C)[C@H](CN(C)Cc2ccc(O)cc2)OCc2ccccc2-c2c(n(C)c3ccccc23)C1=O	-
COc1ccc2c3c([nH]c2c1)[C@@H](CO)N(C(=O)c1ccncc1)CC31CCN(C(=O)NC(C)C)CC1	-
C/C=C/c1ccc(C2[C@H]3CNC[C@@H]2N3Cc2nccs2)cc1 (stereo partly specified)	-
CCCC(=O)N1CC2(CCN(C(=O)NC(C)C)CC2)c2c([nH]c3cc(OC)ccc23)[C@H]1CO	-
CCCNC(=O)N1CCC2(CC1)CN(C(=O)c1cccnc1)[C@H](CO)c1[nH]c3cc(OC)ccc3c12	-
COc1ccc2c3c(n(C)c2c1)[C@@H](CO)N(CC1CC1)CC31CCN(C(C)=O)CC1	-
O=C(CC1CC1)N1CC(=O)N2[C@H](CO)[C@H](c3ccc(C#Cc4ccccc4)cc3)[C@@H]2C1	-
Cc1ccc(CN2CC(=O)N3[C@H](C2)[C@H](c2ccc(-c4ccccc4F)cc2)[C@@H]3CO)cc1	-
COCC(=O)N1CCC2(CC1)CN(C(=O)COC)[C@@H](CO)c1c2c2ccc(OC)cc2n1C	-
C[C@@H]1CN([C@H](C)CO)C(=O)c2c(c3ccccc3n2C)-c2ccccc2CO[C@H]1CN(C)C	-
COc1ccccc1-c1ccc([C@H]2[C@H](CO)N3CCCCN(Cc4ccncc4)C[C@@H]23)cc1	-
CCCC#Cc1ccc([C@H]2[C@H](CO)N3C(=O)CN(C(=O)Nc4cccc(F)c4)C[C@@H]23)cc1	-69.3
